Data on 60 compounds can be found in PubChem BioAssay AID743402 (Broad Institute, 2014).

The campaign covered roughly 1,200 compounds. About 140 (12%) were called active.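 Rule for the calls: active = fitted curve falls past -35% activity change at a dose under twice the top valid dose, in every replicate test; inconclusive = replicate tests disagree on the call; inactive = the rest, including activity in the opposite direction.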 Only a sample is shown.

The experiment can be described thus: CFTR-F508del correctors, dose response, FRT cells, YFP quenching, cherry-pick (AID 743402).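 Note: compounds act as correctors raising surface CFTR-F508del before acute activation.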 To be noted: FRT CFTR-F508del YFP iodide quenching, 24 h, channel opened with forskolin and a potentiator; series mostly up to 26 µM.
For `O=C(Nc1ccc(Br)cn1)c1cccc2ccccc12`, the activity change, negative = more quenching (active) result was “inactive”.

With `Cc1cc2c(cc1S(=O)(=O)Nc1ccc(F)cc1)n(C)c(=O)c(=O)n2C`, the activity change, negative = more quenching (active) result was “inactive”.

Turning to `CC(=O)Nc1ccc(S(=O)(=O)NC2=C(N3CCN(Cc4ccccc4)CC3)C(=O)c3ccccc3C2=O)cc1`, the activity change, negative = more quenching (active) result was “inactive”.

As for `N#Cc1c(-c2ccc(F)cc2)c(-c2ccc(F)cc2)nn(CCO)c1=O`, the activity change, negative = more quenching (active) entry is “inactive”.

Consider `C[C@@H]1CN([C@H](C)CO)C(=O)c2cc(NS(=O)(=O)c3ccc(Cl)cc3)ccc2O[C@@H]1CN(C)Cc1ccc(-c2ccccc2)cc1`, for which the activity change, negative = more quenching (active) entry was “inactive”.

`COc1ccc2c3c([nH]c2c1)[C@H](CO)N(C(=O)C1CCOCC1)CC31CCN(Cc2cccc(F)c2)CC1`: the activity change, negative = more quenching (active) entry was “inactive”.

As to `Cc1cc(C(=O)N/N=C/c2ccc(N(C)C)cc2)c2ccccc2n1`, the activity change, negative = more quenching (active) result is “inactive”.

As to `NCC(=O)NNC(=O)OCC1c2ccccc2-c2ccccc21`, the activity change, negative = more quenching (active) entry was “inactive”.

As to `COc1ccc(OC)c(-c2cc(-c3cccnc3)nc(N)c2C#N)c1`, the activity change, negative = more quenching (active) result is “inactive”.

In the case of `COc1cccc(N=Nc2ccc3cccnc3c2O)c1`, the activity change, negative = more quenching (active) entry was “inactive”.

Take `COc1cc(/C=C2/SC(=Nc3ccc(O)cc3)NC2=O)cc(OC)c1O`: the activity change, negative = more quenching (active) entry is “inactive”.

`O=C1NC(=Nc2ccc(O)cc2)S/C1=C/c1ccco1`: the activity change, negative = more quenching (active) result was “inactive”.

As for `CC(=O)c1ccc(Nc2cc(C)nc3c(C)cc(C)cc23)cc1`, the activity change, negative = more quenching (active) result is “inactive”.

As to `COc1ccc(Nc2nc(-c3sc(C)nc3C)cs2)cc1`, the activity change, negative = more quenching (active) entry was “inactive”.

Turning to `COc1ccc(-c2ccc3c(c2)[C@H]2[C@H](CCN2S(=O)(=O)c2ccc(OC)cc2)[C@@H](CO)N3C)cc1`, the activity change, negative = more quenching (active) entry is “inactive”.

`Cc1cccc(N2CCN(C(=O)c3c(-c4ccccc4)noc3C)CC2)c1C`: the activity change, negative = more quenching (active) result was “inactive”.

In the case of `C[C@@H]1CN([C@@H](C)CO)C(=O)c2cc(NS(=O)(=O)c3ccc(Cl)cc3)ccc2O[C@@H]1CN(C)Cc1ccc(C(F)(F)F)cc1`, the activity change, negative = more quenching (active) entry was “inactive”.

`Nc1[nH]c(C(=O)c2ccccc2)c(-c2ccccc2C(F)(F)F)c1C(=O)NCCc1c[nH]c2ccccc12`: the activity change, negative = more quenching (active) result is “inactive”.

As to `Cc1cc(C)c2nc(Cl)c(CN(Cc3ccco3)C(=O)Nc3ccccc3C)cc2c1`, the activity change, negative = more quenching (active) result was “inactive”.

For the compound `COc1ccc(-c2ccnc(-c3ccc(O)cc3)n2)cc1`, the activity change, negative = more quenching (active) result was “inactive”.

`O=C(c1ccc(Br)cc1)c1cc([N+](=O)[O-])ccc1N1CCOCC1`: the activity change, negative = more quenching (active) entry was “inactive”.

As to `COc1ccc([N+](=O)[O-])cc1Nc1c2ccccc2nc2ccccc12`, the activity change, negative = more quenching (active) entry is “inactive”.

As for `COC(=O)/C=C/c1ccccc1S(=O)(=O)N(Cc1ccccc1)Cc1ccco1`, the activity change, negative = more quenching (active) result is “inactive”.

Regarding `NS(=O)(=O)c1ccc(S(=O)(=O)N(CCc2ccccc2)Cc2ccccn2)cc1`, the activity change, negative = more quenching (active) result is “inactive”.

As to `CCN1CCN(c2cc(C)c3cc(NC(=O)c4ccc(OC)c(OC)c4)ccc3n2)CC1`, the activity change, negative = more quenching (active) entry was “inactive”.

As for `N=C1/C(=C/c2cccn2CCOc2ccccc2)C(=O)N=C2SC=C(c3ccccc3)N12`, the activity change, negative = more quenching (active) entry was “inactive”.

As for `O=C1C=C(NCCc2cc(Br)c(O)c(Br)c2)C(=O)c2ncccc21`, the activity change, negative = more quenching (active) entry is “inactive”.

Consider `Nc1c(C(=O)c2ccco2)oc2ccccc12`, for which the activity change, negative = more quenching (active) entry is “inactive”.

For the compound `Nc1ccn(C2OC(CO)C(O)C2O)c(=O)n1` (stereo not given), the activity change, negative = more quenching (active) entry is “inactive”.

For the compound `O=C(CCCl)Nc1nc2c(s1)CCc1ccccc1-2`, the activity change, negative = more quenching (active) result is “inactive”.

As for `C[C@H]1CN([C@@H](C)CO)S(=O)(=O)c2ccc(C#CC3CCCCC3)cc2O[C@H]1CN(C)Cc1cccnc1`, the activity change, negative = more quenching (active) entry is “inactive”.

Regarding `CCOC(=O)c1ccc(N2CCOCC2)c(NC(=O)c2c(-c3ccccc3)noc2C)c1`, the activity change, negative = more quenching (active) result is “inactive”.

With `CCN(CC)c1ccc(/C=N/NC(=O)c2cnccn2)cc1`, the activity change, negative = more quenching (active) result is “inactive”.

`COc1ccc(NC(=O)c2cc(S(=O)(=O)N3CCOCC3)ccc2C)cc1S(=O)(=O)N1CCOCC1`: the activity change, negative = more quenching (active) result is “inactive”.

Turning to `OC[C@@H]1CN(Cc2ccc(-c3ccccc3)cc2)C[C@H](n2cnc3c(NC4CC4)ncnc32)O1`, the activity change, negative = more quenching (active) result was “inactive”.

Regarding `COc1ccccc1NC(=O)CSc1ccc(-c2ccccn2)nn1`, the activity change, negative = more quenching (active) result is “inactive”.

Take `COc1ccccc1N=C1SC(C(=O)Nc2cccc(Cl)c2Cl)C(N)=C1C(N)=O` (stereo not given): the activity change, negative = more quenching (active) entry was “inactive”.

Turning to `CC(C)C[C@H]1CN([C@@H](Cc2ccc(O)cc2)CN2CCC[C@H]2CN2C(=O)C(=O)NC[C@@H]2Cc2ccccc2)C(=O)C(=O)N1CC1CCCCC1`, the activity change, negative = more quenching (active) result was “inactive”.

Consider `CCC(=O)N1CC2(CCN(Cc3ccc(Cl)cc3)CC2)c2c(n(C)c3cc(OC)ccc23)[C@H]1CO`, for which the activity change, negative = more quenching (active) result is “inactive”.

For `COC(=O)C1=CN(c2ccc(OC)cc2OC)C(N)=C(C#N)C1c1ccccc1F` (stereo not given), the activity change, negative = more quenching (active) result is “inactive”.

As for `CCCC(=O)NC(c1ccc(Cl)cc1)c1ccc2cccnc2c1O` (stereo not given), the activity change, negative = more quenching (active) entry is “inactive”.

Take `Cc1cccc(NC(=S)N/N=C/c2cccc(O)c2)c1C`: the activity change, negative = more quenching (active) result was “inactive”.

Regarding `Cc1cnc(NC(=O)c2ccc3c(c2)OCCO3)s1`, the activity change, negative = more quenching (active) entry is “inactive”.

`Cc1cc(Br)cc(/C=N/NC(=O)c2ccc3c(c2)OCO3)c1O`: the activity change, negative = more quenching (active) result is “inactive”.

Regarding `O=C(Cc1ccc(Br)cc1)NCc1ccccc1`, the activity change, negative = more quenching (active) entry was “inactive”.

For `Cc1nc(N)[nH]c(=O)c1CCCNS(=O)(=O)c1ccc([N+](=O)[O-])cc1`, the activity change, negative = more quenching (active) result was “inactive”.

For the compound `CC(C)CN(CCCNC(=O)CN1C(=O)CSc2ccc(S(=O)(=O)N3CCOCC3)cc21)CC(C)C`, the activity change, negative = more quenching (active) entry is “inactive”.

With `CCN(CC)C(=O)c1oc2ccc(S(=O)(=O)N3CC(C)CC(C)C3)cc2c1C` (stereo not given), the activity change, negative = more quenching (active) entry is “inactive”.

`O=C(N=Nc1c(O)[nH]c2ccc(Br)cc12)c1ccccc1-n1cccc1`: the activity change, negative = more quenching (active) result was “inactive”.

For `Cn1cccc1/C=C1\SC(=Nc2cccc(O)c2)NC1=O`, the activity change, negative = more quenching (active) entry is “inactive”.

Consider `Cc1ccc(C2NC(=O)c3ccccc3N2)c(C)c1` (stereo not given), for which the activity change, negative = more quenching (active) entry was “inactive”.

With `Cn1cc(C(=O)N/N=C/c2ccc3c(c2)OCO3)c2ccccc21`, the activity change, negative = more quenching (active) entry was “inactive”.

For `COc1cc(OC)c2c(-c3cccc(-c4cccc(N)c4)c3)cc(=O)oc2c1`, the activity change, negative = more quenching (active) entry was “inactive”.

As to `CC(C)Nc1ccc(Nc2ccnc3cc4ccccc4cc23)cc1`, the activity change, negative = more quenching (active) result is “inactive”.

Consider `COc1ccc(-c2ccc3c(c2)[C@H]2[C@H](CCN2S(=O)(=O)c2ccc(OC)cc2)[C@H](CO)N3C)cc1`, for which the activity change, negative = more quenching (active) result was “inactive”.

For `CN1c2ccc(-c3ccc(F)cc3)cc2[C@H]2[C@H](CCN2S(=O)(=O)c2cccc(F)c2)[C@@H]1CO`, the activity change, negative = more quenching (active) result is “inactive”.

Consider `Cc1ccccc1S(=O)(=O)N1C[C@@H]2N[C@H](C1)C2c1ccc(-c2cccc(C#N)c2)cc1` (stereo not given in full), for which the activity change, negative = more quenching (active) result is “inactive”.

Take `Cc1cccc(S(=O)(=O)N2C[C@H]3[C@@H](c4ccccc42)[C@H](CO)N3CC2CCCC2)c1`: the activity change, negative = more quenching (active) entry is “inactive”.

As for `COc1cccc(-c2ccc([C@H]3[C@@H](CO)N(C(=O)c4ccccn4)[C@H]3C#N)cc2)c1`, the activity change, negative = more quenching (active) result is “inactive”.

Regarding `CCCNC(=O)N1CC2(CN(S(=O)(=O)c3cccc(OC)c3)C2)c2c(n(C)c3cc(OC)ccc23)[C@H]1CO`, the activity change, negative = more quenching (active) entry was “inactive”.
